This is an account of results in PubChem BioAssay (NCI).

Some test systems named below: SK-MEL-2 melanoma; EKVX NSCLC; SN12C renal; UO-31 renal; TK-10 renal; ACHN renal; A498 renal; CCRF-CEM leukemia; MOLT-4 leukemia; CAKI-1 renal.
Holding throughout (assay): NCI-60 one-dose screen, 48 h (100 = growth as untreated, 0 = no growth, -100 = all killed)
What all share (settings): 10 µM

This is part of a sample that, as a whole, favours compounds with a hit. Of some 83,000 tested, about 20% had one in any assay.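 For each line, cells grew in 96-well plates with the test compound present at a single concentration for 48 hours.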 A number with no mark means an inactive call. The source made the active and inactive calls. How the source made its calls: active means growth percent below 10; inactive means the rest.

Consider `Cc1cc(=O)n2nnc3cc(Cl)c(Cl)cc3n12`, for which the growth in the assay with SK-MEL-2 melanoma was 102%; in the assay on EKVX NSCLC, 92.6%; in the assay on SN12C renal, 107%; in the assay on UO-31 renal, 81.3%; with TK-10 renal it was 102%; in the assay on ACHN renal, 90.2%. For the same compound, the growth with A498 renal is 138%; in the assay with CCRF-CEM leukemia, 23.1%; in the assay with MOLT-4 leukemia, 59.2%.
`Cc1ccc(NCCN(C)CC(C)O)c2c(=O)c3ccc(Cl)cc3sc12` (configuration not stated): the growth with SK-MEL-2 melanoma is 66.8%; with EKVX NSCLC, 78.5%; in the assay on SN12C renal it was 49.8%; in the assay with UO-31 renal, 51.5%; with TK-10 renal, 79.1%; with ACHN renal it was 44.6%. The results for the growth in the assay with A498 renal, with CCRF-CEM leukemia and with MOLT-4 leukemia were 73.8%, 20.4% and 16.2%, respectively.
Turning to `CCN(CC)CCNc1ccc(C)c2sc3cc(Cl)ccc3c(=O)c12`, the growth in the assay with SK-MEL-2 melanoma is 36.5%; in the assay on EKVX NSCLC, 71.3%; with SN12C renal, 35.6%; in the assay on UO-31 renal, 26.9%; in the assay with TK-10 renal it was 50.6%; in the assay on ACHN renal, 28.1%. Also, the results for the growth in the assay on A498 renal, in the assay on CCRF-CEM leukemia and in the assay on MOLT-4 leukemia were 53.5%, 11.6% and 1.35% (active), respectively.
Consider `COc1cc(-c2nn(-c3cccc(NC(=O)CCN4CCN(Cc5ccccc5)CC4)c3)cc2-c2ccncc2)ccc1Cl`, for which the growth is -31.2% (active) in the assay on SK-MEL-2 melanoma; 48.2% with EKVX NSCLC; 41.7% with SN12C renal; 15.6% with UO-31 renal; 26.1% with TK-10 renal; 24.1% in the assay on ACHN renal. Moreover, the growth with A498 renal is -8.39% (active); in the assay with CCRF-CEM leukemia, 4.24% (active); in the assay with MOLT-4 leukemia, 5.06% (active).
Turning to `O=C(Nc1ccccc1)Nc1ncnc2c1ncn2-c1ccccc1`, the growth in the assay with SK-MEL-2 melanoma was 104%; with EKVX NSCLC, 78.5%; with SN12C renal, 83.3%; in the assay with UO-31 renal it was 69.4%; in the assay with TK-10 renal, 75.2%; in the assay on ACHN renal it was 22.2%. Also, the growth with CAKI-1 renal was 82.5%; with MOLT-4 leukemia, 94.1%.
`Nc1ccn(Cc2nnc(CCC(=O)c3nc4ccccc4[nH]3)o2)c(=O)n1`: the growth is 100% in the assay with SK-MEL-2 melanoma; 84.1% in the assay with EKVX NSCLC; 87.1% in the assay on SN12C renal; 44.2% in the assay on UO-31 renal; 100% with TK-10 renal; 87% with ACHN renal. Besides, the growth is 82.8% with CAKI-1 renal and 8.54% (active) with MOLT-4 leukemia.
